Results taken from PubChem BioAssay (NCI).
Compounds without any hit were thinned out: in the full panel of roughly 79,000, 15% have a hit. Active and inactive are the calls of the source. Rule as the data show it: active = growth inhibition above about 70%; inactive = the rest.

Columns and labels:
[1] = NCI Yeast Anticancer Drug Screen. Data for the rad50 strain (AID 155);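 also: 0% = growth of vehicle-only cultures of the same strain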; details: S. cerevisiae rad50 strain growth inhibition, hits give high values
In short: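 DNA repair mutant yeast, compound exposure, growth read-out; inhibition is taken relative to vehicle.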

[2] = NCI Yeast Anticancer Drug Screen. Data for the mec2-1 strain (AID 157); details: S. cerevisiae mec2-1 strain, hits give high values
In short: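 mec2-1 yeast strain, carrying an alteration in DNA damage repair or cell cycle control, was exposed to compounds; growth inhibition was measured relative to vehicle-treated controls.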

[3] = NCI Yeast Anticancer Drug Screen. Data for the sgs1 mgt1 strain (AID 161);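 also: 0% = growth of cultures given vehicle only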; details: S. cerevisiae sgs1 mgt1 strain, hits give high values
In short: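 Percent growth inhibition was derived by comparing compound-exposed mutant yeast with vehicle-exposed cultures. The strain carries alterations in DNA damage repair.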

[4] = NCI Yeast Anticancer Drug Screen. Data for the cln2 rad14 strain (AID 165);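 also: 0% = growth equal to vehicle treated cultures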; details: S. cerevisiae cln2 rad14 strain, hits give high values
In short: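 Yeast carrying cln2 and rad14 alterations (cell cycle control and DNA damage repair) were exposed to compounds. Growth inhibition was measured against vehicle-treated controls.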

[5] = NCI Yeast Anticancer Drug Screen. Data for the bub3 strain (AID 167); details: S. cerevisiae bub3 mutant strain, hits give high values
In short: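 In this screen, a yeast mutant lacking normal mitotic checkpoint function is challenged with compound. Relative growth versus vehicle gives the inhibition value.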

[6] = NCI Yeast Anticancer Drug Screen. Data for the mlh1 rad18 strain (AID 175); details: S. cerevisiae mlh1 rad18 strain growth inhibition, hits give high values
In short: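 Growth inhibition of the yeast strain was measured after compound exposure and expressed relative to vehicle-treated controls. The strain carries defined defects in DNA damage repair.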

[7] = at 5.0 µM (retest, dose inferred, filed as 0.5)
[8] = at 50.0 µM (retest, dose inferred, filed as 5.0)

Measured: growth inhibition

C(=NCCC[Si]12OCCN(CCO1)CCO2)c1ccc(C=NCCC[Si]23OCCN(CCO2)CCO3)cc1
inactive: [1]; [7] 3% | [1]; [8] -3% | [1]; at 50.0 µM 38.1% | [2]; [7] 2% | [2]; [8] 3% | [3]; [7] -1% | [3]; [8] -2% | [3]; at 50.0 µM 1.65% | [4]; [7] 3% | [4]; [8] -4% | [5]; [7] 1% | [5]; [8] -3% | [6]; [7] 3% | [6]; [8] 3% | [6]; at 50.0 µM 54%
active: [2]; at 50.0 µM 98.3% | [4]; at 50.0 µM 87.7% | [5]; at 50.0 µM 76.5%

CCOC(=O)Cc1[nH]c(C(=O)c2ccccc2)cc1C(=O)c1ccccc1
inactive: [1]; [7] 20% | [1]; at 50.0 µM -44.6% | [2]; [7] 11% | [2]; at 50.0 µM -9.35% | [3]; [7] -1% | [3]; at 50.0 µM -36.1% | [4]; [7] 7% | [4]; at 50.0 µM 5% | [5]; [7] -2% | [5]; at 50.0 µM -24.4% | [6]; [7] 17% | [6]; at 50.0 µM -42.9%
active: [1]; [8] 87% | [2]; [8] 81% | [3]; [8] 88% | [4]; [8] 97% | [5]; [8] 97% | [6]; [8] 89%

O=C(O)COc1cc(Br)cc(Br)c1-c1ccccc1
inactive: [1]; [7] 2% | [1]; [8] 36% | [1]; at 50.0 µM 65.2% | [2]; [7] 14% | [2]; at 50.0 µM 59.5% | [3]; [7] -10% | [3]; [8] 39% | [4]; [7] 2% | [4]; [8] 56% | [4]; at 50.0 µM 65% | [5]; [7] -3% | [5]; [8] 46% | [5]; at 50.0 µM 29.8% | [6]; [7] 22% | [6]; at 50.0 µM 67.7%
active: [2]; [8] 70% | [3]; at 50.0 µM 71.2% | [6]; [8] 78%

c1ccc(-c2cc(CN3CCOCC3)c(-c3ccccc3)o2)cc1
active: [1]; [8] 98% | [2]; [8] 99% | [3]; [8] 99% | [4]; [8] 99% | [5]; [8] 99% | [6]; [8] 99%
inactive: [1]; [7] -1% | [1]; at 50.0 µM 52.8% | [2]; [7] -6% | [2]; at 50.0 µM 51.9% | [3]; [7] 3% | [3]; at 50.0 µM 57.9% | [4]; [7] -6% | [4]; at 50.0 µM 56.4% | [5]; [7] 1% | [5]; at 50.0 µM 55.8% | [6]; [7] -2% | [6]; at 50.0 µM 54.1%
